High-throughput results (PubChem)
Hits are enriched below; roughly 5.3% of the tested compounds scored in any of these assays.
Mot1-301 SUMO: SUMOylation pathway inhibition by Mot1-301 growth rescue | S. cerevisiae Mot1-301 growth rescue, ATP luminescence, 38.5C; percent above DMSO median, 100 means doubled | growth rescue, % at 18.8 µM | actives 1% (n = 320,000) | AID 2716;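 active means every valid replicate shows activation above 250% relative to neutral control wells; inactive means the rest, any valid replicate at or below 250%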
HIF activator: HIF pathway transcriptional activation | activation, % at 7.5 µM (by protocol) | actives 0.32% (n = 300,000) | U2OS HRE-luciferase reporter, luminescence; normalized: DMSO 0%, desferrioxamine 100%;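 active means mean activation of at least 10% of the iron chelator positive control signal, with at least half of replicates also reaching 10%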
PfM18AAP inh: PfM18AAP enzyme inhibition. recombinant PfM18AAP, H-Glu-NHMec fluorogenic cleavage. inhibition, % at 7.35 µM. AID 1822. actives 1.2% (n = 290,000);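 active means inhibition above the campaign mean inhibition over all tested compounds plus 3 SD, cut at about 28% in these data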
ALR H2O2 inh: human ALR oxidase inhibition via reduced H2O2; P55789; purified ALR, DTT oxidation, H2O2 HRP-luminol luminescence; inhibition, % (concentration not given with the values); actives 3.8% (n = 290,000);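 active means mean replicate inhibition above about 79%, with every replicate also reaching it, limit read from the data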
Target sequence (P55789 whole entry, looked up): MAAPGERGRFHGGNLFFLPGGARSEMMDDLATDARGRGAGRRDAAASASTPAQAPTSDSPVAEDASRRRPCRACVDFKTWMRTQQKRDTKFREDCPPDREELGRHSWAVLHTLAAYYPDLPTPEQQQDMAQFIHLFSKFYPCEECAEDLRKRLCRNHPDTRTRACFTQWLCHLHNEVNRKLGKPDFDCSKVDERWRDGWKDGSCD
Hits are given with their value; . = inactive; / = not tested or not shown.

SMILES	Mot1-301 SUMO	HIF activator	PfM18AAP inh	ALR H2O2 inh
O=C(CC(Nc1ccc(F)cc1)c1ccccc1)c1ccccc1 (configuration not stated)	.	.	.	.
O=C(NNC(=O)c1cnccn1)c1ccc(Cl)cc1	.	.	.	.
CNc1ccc(Cl)nn1	.	.	.	.
NNC(=O)COc1ccc2oc3c(c2c1)CCCC3	.	.	.	/
C/C=C/C(O)c1ccc2ccccc2c1 (configuration not stated)	.	.	.	.
Cc1ccc(-n2cccc2/C=C2/C(=N)N3C(=NC2=O)SN=C3S(C)(=O)=O)cc1	.	.	.	97.8
Cc1ccn2c(Nc3ccc4c(c3)OCO4)c(-c3ccccn3)nc2c1	.	.	.	.
CCC1CCC2(CC1)NC(CO)(CO)CO2 (configuration not stated)	.	.	.	.
COCCNC(=S)N1CCC(c2nc(-c3ccc(F)cc3)no2)CC1	.	.	.	.
COc1ccc(N2C(=O)[C@@H]3C(c4cccnc4)=NO[C@@H]3C2=O)cc1	.	30	.	.
Cc1ccc(NC(=O)OCc2cccs2)cc1	.	.	.	.
Cc1cc2cc(C=C(C#N)C#N)c(Cl)nc2cc1C	.	.	.	98
CN(C)/C=C(\C#N)C(=O)Nc1ccc(O)cc1F	.	.	.	99
c1ccc(CNc2nc3ccccc3[nH]2)cc1	.	.	.	.
Cn1c(=O)c2sccc2n2c(CCCC(=O)N3CCN(c4ccccn4)CC3)nnc12	.	.	.	.
CCCN1C=CC(=CC=C(C#N)C#N)C=C1	.	.	.	98.8
Cc1ccccc1-c1nc(CS(=O)(=O)CC(=O)NCCN2CCCC2)c(C)o1	.	.	.	.
Nc1ccc2nc(-c3cccc(-c4nc5ccc(N)cc5[nH]4)n3)[nH]c2c1	.	.	.	99
CCC(CO)Oc1cc(NCc2ccc(O)cc2)c2ncn(C(C)C)c2c1 (configuration not stated)	.	/	/	99
Nc1c(C(=O)NCC2CCCO2)sc(=S)n1-c1ccccc1 (configuration not stated)	.	.	.	85
O=C(O)c1ccc2cc(-c3ccccc3)[nH]c2c1	.	20	/	.
O=C(NC(=S)Nc1cccc2c(O)cccc12)c1ccco1	.	.	.	99.4
COc1ccc(CCC(=O)NC(C)c2ccccc2)cc1OC (configuration not stated)	.	.	.	.
O=C(NC1CC1)c1ccc(CSCc2ccccc2Cl)o1	.	.	.	83.8
O=[N+]([O-])c1cccnc1S(=O)(=O)c1ccccc1	.	.	.	.
SMILES	Mot1-301 SUMO	HIF activator	PfM18AAP inh	ALR H2O2 inh
Oc1ccccc1/C=N/NC(=S)NCCc1ccccc1	.	.	29.1	.
Oc1ccc(/C=N/Nc2ccnc3cc(Cl)ccc23)cc1O	.	.	29	.
COc1ccc(-c2noc(CSc3nc(N)c(-c4ccccc4)c(=O)[nH]3)n2)cc1OC	/	.	.	99.5
O=C(CSCC(=O)OCn1nnc2ccccc2c1=O)Nc1ccc(Cl)cc1	.	.	.	98
O=C(COC(=O)/C=C/c1ccc(S(=O)(=O)N2CCOCC2)cc1)NCc1ccc2c(c1)OCO2	.	.	.	.
Cc1ccc(SCC(=O)OCC(=O)NC(C)c2ccc(F)cc2)cc1 (configuration not stated)	.	/	/	.
O=[N+]([O-])c1cc(S(=O)(=O)N2CCCCCC2)ccc1F	577.2	/	.	97.4
O=C(CSc1nc2ccc(NC(=O)c3ccccc3C(=O)O)cc2s1)Nc1ccc(F)c([N+](=O)[O-])c1	.	.	.	/
CCN1C/C(=C/c2ccc(N3CCOCC3)cc2)C(=O)/C(=C/c2ccc(N3CCOCC3)cc2)C1	.	.	.	.
Cc1c2cnn(-c3ccccc3)c(=O)c2c(C)n1CCCC(=O)N1CCN(c2ncccn2)CC1	/	/	.	/
COc1cc(C(=S)N2CCCC2)ccc1O	.	.	.	94
Cc1oc2c(C)c(O)ccc2c(=O)c1-c1nncn1-c1ccccc1	.	/	.	.
O=C(NCCN1CCOCC1)/C(=C\c1ccc(F)cc1)NC(=O)c1ccccc1	.	.	.	.
Cc1ccc(-n2c(SCC(=O)O)nc3sc4c(c3c2=O)C(C)CCC4)cc1 (configuration not stated)	.	.	.	98
